# TDP1 inh = TDP1 (human) enzyme inhibition | Q9NUW8 | recombinant TDP1, AlphaScreen DNA substrate cleavage | Potency, µM (top dose mostly 130 µM), without a hit: at the top dose activity change, negative = inhibition, most hits filed as inhibitors | actives 0.28% (n = 350,000) | AID 485290; further: nearly all actives have a fitted effect of over 40% in size
#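 Steps: enzyme plus compound, 15 min RT; add biotin/phosphotyrosine-FITC oligonucleotide (15 nM final), react 5 min; add donor/acceptor beads (10 ug/ml final), 10 min; read AlphaScreen. Tdp1 at 1 nM final.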
# DT40 TDP1 CPT = growth inhibition of DT40 Tdp1-/-;hTDP1 cells with camptothecin (screen for TDP1 inhibitors); chicken DT40 Tdp1-/-;hTDP1 cells + 20 nM CPT, ATP luminescence, 48 h; Potency, µM (doses to about 46.2 µM), without a hit: at the top dose activity change, negative = growth inhibition, hits mostly inhibitors; actives 12% (n = 420,000); further: nearly all actives have a fitted effect of over 55% in size
#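 Chicken DT40 Tdp1-/- cells stably complemented with human TDP1 were seeded at 400 cells/well in medium containing 20 nM camptothecin, exposed to pin-transferred compounds, and grown at 37 °C for at least 48 hr. Viability was read as ATP luminescence.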
# Gal4-VP16 FLuc = inhibits Gal4-VP16 luciferase reporter, ROR gamma counter-screen; Drosophila S2 Gal4-VP16 UAS-luciferase, luminescence, 20 h; Potency, µM (top dose mostly 53.6 µM), inactives show top-dose activity, negative = inhibition, actives largely listed as inhibitors; actives 3.5% (n = 310,000); AID 2546;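 further: Gal4-VP16 expression switched on by copper sulfate through the metallothionein promoter; nearly all actives have a fitted effect of over 50% in size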
# DT40 TDP1 no CPT = qHTS for Inhibitors of human tyrosyl-DNA phosphodiesterase 1 (TDP1): qHTS in cells in absence of CPT | DT40 Tdp1-/- hTDP1 cells, no CPT, ATP luminescence, 48 h | Potency, µM (top dose mostly 46.2 µM), without a hit: top-dose activity change, negative = growth inhibition, actives largely listed as inhibitors | actives 15% (n = 420,000); further: nearly all actives have a fitted effect of over 55% in size
#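 Chicken DT40 Tdp1-/- cells stably complemented with human TDP1 were seeded at 400 cells/well with DMSO in place of 20 nM camptothecin. After compound pinning, cells grew at least 48 hr at 37 °C; viability read by CellTiter-Glo luminescence.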
# RORg inh = inhibitors of mouse ROR gamma transcriptional activity | P51450 | Drosophila S2 Gal4-RORgamma UAS-luciferase reporter, 20 h | Potency, µM (top dose mostly 53.6 µM), for inactives: top-dose activity change, negative = inhibition, actives largely listed as inhibitors | actives 5.4% (n = 310,000) | AID 2551; further: nearly all actives have a fitted effect of over 60% in size
# Target sequence (P51450 whole entry, looked up, the tested form may be a part): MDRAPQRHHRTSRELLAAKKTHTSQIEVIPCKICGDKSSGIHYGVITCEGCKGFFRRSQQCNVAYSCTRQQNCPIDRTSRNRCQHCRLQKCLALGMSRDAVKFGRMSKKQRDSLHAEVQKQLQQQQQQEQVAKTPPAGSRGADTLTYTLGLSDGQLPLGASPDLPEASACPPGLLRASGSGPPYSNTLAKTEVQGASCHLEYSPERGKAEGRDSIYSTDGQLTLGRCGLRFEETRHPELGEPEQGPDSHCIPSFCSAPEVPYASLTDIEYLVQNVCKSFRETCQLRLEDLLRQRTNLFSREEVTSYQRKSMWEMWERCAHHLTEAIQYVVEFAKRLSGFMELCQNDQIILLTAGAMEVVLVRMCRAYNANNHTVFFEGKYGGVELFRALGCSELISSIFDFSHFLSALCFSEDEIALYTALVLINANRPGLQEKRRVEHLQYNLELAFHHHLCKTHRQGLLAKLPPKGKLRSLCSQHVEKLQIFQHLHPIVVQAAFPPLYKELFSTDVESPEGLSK
#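 A Gal4/UAS one-hybrid system in insect cells: metallothionein-promoter Gal4–ROR gamma fusion plus Photinus luciferase reporter. Copper sulfate 700 uM final, 20 hr ambient incubation, luminescent detection after 10 min with reagent.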
# Starred values were filed as active, the others as inactive; u = inconclusive; x = no result given; [ ] = dose if it differs, or a comment. Shown are actives, neighbours in structure and some others; about 19% of the full set was active somewhere. The call rests on the fitted dose curve; in most records, active means well fitted curve in the direction sought with a large enough effect; inconclusive means small, poorly fitted or top-dose-only effect, or another doubt; inactive means no such curve, though single readings can be large; an effect the other way counts as inactive or inconclusive. On the % scale 0 is the no-effect control and ±100 the full control effect; potency means the concentration at half of the fitted maximal effect.
SMILES,TDP1 inh,DT40 TDP1 CPT,Gal4-VP16 FLuc,DT40 TDP1 no CPT,RORg inh
CC1CN(CCOCCSc2ccc(Cl)cc2)CC(C)O1 (stereo not given),x,-21%,20%,u,-7%[1.91 µM]
Cc1ccc(Nc2nc(NCCO)c3ccccc3n2)cc1C,x,u,-24%,16µM*,-30%[1.91 µM]
CCOc1ccc(/C=C/C2=CC(C)(C)NC(=S)N2)cc1,9%,15µM*,2.2µM*,u,0.71µM*
Cc1oc2cc3oc(=O)c(CCC(=O)NCCCn4ccnc4)c(C)c3cc2c1C,x,u,-4%,23µM*,-19%
O=c1[nH]c2cc3c(cc2cc1CN(Cc1nnnn1CC1CCCO1)C1CCCCC1)OCO3 (stereo not given),3%,u,-4%,u,12%
COc1c2c(nc3ccccc13)OC(C(C)(O)COC(C)=O)C2 (stereo not given),5%,1%,-13%,8%,-4%
CCOC(=O)N1CCC2CC1c1cc(Cl)ccc12 (stereo not given),x,-19%,x,u,x
CC(=O)NC1C(=O)N(CCN2CCOCC2)c2ccc(Br)cc21 (stereo not given),x,-18%,13%,-15%,-13%
CCCCCCCCCC[n+]1cccc2cc(Cl)ccc21,x,1.3µM*,x,1.3µM*,x
Cc1ccc2nc(N3CCN(S(=O)(=O)c4ccc5c(c4)OCCO5)CC3)c(C#N)cc2c1,-7%,11µM*,1%,u,14%
COCCN1C(=O)c2ccc(C(=O)NCc3cccnc3)cc2C1=O,3%,-19%,-5%,u,10%
Clc1ccc2c(ccc[n+]2CCC2CCCCC2)c1,x,10µM*,x,8.9µM*,x
CCOC(=O)[C@]12CCC=C1N(CCC1=CCCCC1)C(=O)[C@H](CC(=O)N1CCC(c3ccccc3)CC1)C2,x,u,x,18µM*,x
CC(=O)c1cccc(NC(=O)CN(Cc2ccccc2)S(C)(=O)=O)c1,4%,-9%,3%,-20%,-3%
CCOc1ccc(C(=O)N2CCC(C(=O)c3ccc4c(c3)OCCO4)CC2)cc1,3%,u,21%,u,-2%
CCCCOc1ccccc1C1CC(=O)Nc2cc(C)c(C)cc21 (stereo not given),0%,15µM*,x,18µM*,x
CCN(CC)C(=O)Nc1ccccc1C,5%,-7%,6%,5%,0%
CCC(=O)C1CCCN(C(=O)c2ccc3nc(-c4cccc(OC)c4)oc3c2)C1 (stereo not given),2%,u,2%,u,-14%
CCOC(=O)C1CCCN(C(=O)c2cc(-c3ccco3)nc3ccccc23)C1 (stereo not given),x,-10%,x,-1%,x
Clc1cccc(-c2cccc3nccn23)c1,x,23µM*,x,21µM*,x
Cc1cccc(CN(CC(=O)N/N=C/c2cccs2)S(=O)(=O)c2ccc(Cl)cc2)c1,1%,u,-19%,29µM*,u
CC(C)Cc1ccc(S(=O)(=O)NCc2nc3cccnc3n2Cc2ccccc2)cc1,3%,u,x,18µM*,x
COc1ccc(S(=O)(=O)NCc2ccccn2)cc1C,x,-3%,x,2%,x
C/C(=N\NC(=S)Nc1ccccc1C)C1Cc2ccccc2C(=O)O1 (stereo not given),5%,u,u,6.5µM*,2.8µM*
O=C(NCCC1=CCCCC1)c1ccc2c(c1)N(Cc1ccccc1)C(=O)CS2,5%,u,-2%,21µM*,13%
SMILES,TDP1 inh,DT40 TDP1 CPT,Gal4-VP16 FLuc,DT40 TDP1 no CPT,RORg inh
CCOc1cc(/C=N/NC(=O)N/N=C/c2ccc(O)c(OCC)c2)ccc1O,x,2.6µM*,x,2.9µM*,x
COc1cccc(CNC(=O)c2cc(Sc3cccc(Cl)c3)nc3ccccc23)c1,0%,u,x,15µM*,x
Cc1ccccc1NC(=S)NNC(=O)c1ccoc1C,2%,-3%,0%,-10%,u
CCOc1ccc(C(=O)Nc2ccc(NC(=O)c3cccs3)cc2)cc1[N+](=O)[O-],-4%,0%,u,-2%,14µM*
COc1cc(/C=C2/SC(=S)N(CCC(=O)Nc3ccc(C(=O)O)cc3)C2=O)cc(OC)c1OC,5%,9%,-4%,13%,-26%
Cc1ccc(CSc2nc3cccnc3n2Cc2ccc(C(=O)NCCc3ccccc3)cc2)cc1,1%,-15%,x,-7%,x
COc1cccc(CNC(=O)CCCN2C(=O)CSc3c2c(C)nn3-c2ccccc2)c1OC,7%,u,x,u,x
COc1ccc(NC(=O)c2ccc3ncsc3c2)cc1,x,-16%,-10%,-1%,2%
CC(=O)n1nc(-c2cccc(C)c2)nc1SCC(=O)Nc1ccccc1,0%,u,3%[0.365 µM],u,u
O=S(=O)(c1ccc(Cl)cc1)N1CCN(c2nc(-c3cccc(Br)c3)nc3ccccc23)CC1,0%,x,x,x,x
COc1cc(OC)c(N(C)C(=O)Nc2cn(CC(C)C)c(=O)c3ccccc23)cc1Cl,-6%,21µM*,x,23µM*,x
COC(=O)c1ccccc1NC(=O)c1cc2cc(C)ccc2n1C,4%,6.5µM*,x,5.8µM*,x
CCOC(=O)c1sc(NC(=S)NC(=O)c2ccc(OC)cc2)nc1C,3%,-7%,5µM*,-7%,6.3µM*
COc1ccccc1C(=O)NCCC(=O)N1CCN(C(=O)c2ccco2)CC1,-10%,12%,x,2%,x
CCC(C)NCCOCCOc1ccc(Br)cc1 (stereo not given),-5%,u,-8%[10 µM],23µM*,-3%
O=C(C[C@@H]1C/C=C\CC[C@@H](Cc2ccc(F)cc2)C(=O)OC[C@@H]2CCCN2C1=O)N[C@H](CO)Cc1ccccc1,2%,16µM*,x,18µM*,x
C=CCNC(=S)N/N=C1\CCS(=O)(=O)c2ccccc21,x,0%,u,-4%,18µM*
Cc1c(Cl)cnc(NC(=O)CSc2nnc(C)n2Cc2ccccc2)c1Cl,0%,12%,-21%,1%,u
O=c1nc2sc3ccccc3n2c(=O)n1-c1cccc(Cl)c1,5%,u,u,u,7%
CCOc1ccccc1N1CCN(c2nc3ccccc3nc2C(C#N)C(=O)OC)CC1 (stereo not given),6%,23µM*,-2%,15µM*,-26%
